Reference: PubChem BioAssay (NCATS)
Results filed as inconclusive are left out. A call without a number means that no potency is given here. Calls of active or inactive are those of the source. Calls come from the whole dose curve; as a rule, active = well fitted curve in the direction sought with a large enough effect; inconclusive = small, poorly fitted or top-dose-only effect, or another doubt; inactive = no such curve, though single readings can be large; an effect the other way counts as inactive or inconclusive.

How the values were obtained:
[1] = qHTS of pediatric cancer cell lines to identify multiple opportunities for drug repurposing: Primary screen for TC32 cells (AID 1347089); note: nearly all actives have a fitted effect of over 60% in size; note: potency is the fitted concentration of half-maximal effect
Method in brief: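 In the primary qHTS, MIPE compounds were tested at 11 concentrations (0.78 nM to 46 µM) and NPC compounds at 8 (0.59 nM to 46 µM) on TC32 cells for 48 h. CellTiter-Glo luminescence gave viability.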

[2] = qHTS of pediatric cancer cell lines to identify multiple opportunities for drug repurposing: Primary screen for DAOY cells (AID 1347090); note: nearly all actives have a fitted effect of over 55% in size; note: potency is the fitted concentration of half-maximal effect
Method in brief: (§1)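 Viability measured as metabolically active cells via CellTiter-Glo luminescence following 48 hours of compound exposure, 11-point dilutions in confirmatory testing. 500-1,000 cells/well plated 5 hours before dosing; controls were DMSO and 2.3 µM bortezomib.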

[3] = qHTS of pediatric cancer cell lines to identify multiple opportunities for drug repurposing: Primary screen for SK-N-MC cells (AID 1347093); note: potency is the fitted concentration of half-maximal effect
Method in brief: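 Metabolically active cells were quantified by ATP-dependent luminescence (CellTiter-Glo, 15 min at room temperature) following 48 h treatment. Cells had been plated at 500-1,000 per well and settled for 5 h beforehand.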

[4] = qHTS of pediatric cancer cell lines to identify multiple opportunities for drug repurposing: Primary screen for U-2 OS cells (AID 1347096); note: nearly all actives have a fitted effect of over 50% in size; note: potency is the fitted concentration of half-maximal effect
Method in brief: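 Viability after 48 h compound treatment at 37C, 500-1,000 cells/well, read as ATP luminescence with CellTiter-Glo. Primary screens used 11-point (MIPE, 0.78 nM-46 µM) or 8-point (NPC, 0.59 nM-46 µM) final concentrations; follow-up screens used 11-point dilutions.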

[5] = qHTS of pediatric cancer cell lines to identify multiple opportunities for drug repurposing: Primary screen for SJ-GBM2 cells (AID 1347091); note: potency is the fitted concentration of half-maximal effect
Method in brief: as §1

[6] = qHTS of pediatric cancer cell lines to identify multiple opportunities for drug repurposing: Primary screen for A673 cells (AID 1347092); note: nearly all actives have a fitted effect of over 45% in size; note: potency is the fitted concentration of half-maximal effect
Method in brief: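 48 h compound exposure, A673, 500-1,000 cells/well, 37 degrees C/5% CO2. MIPE: 11-point, 0.78 nM-46 µM; NPC: 8-point, 0.59 nM-46 µM (final). Readout CellTiter-Glo luminescence after 15 min RT.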

[7] = qHTS of pediatric cancer cell lines to identify multiple opportunities for drug repurposing: Primary screen for BT-37 cells (AID 1347094); note: potency is the fitted concentration of half-maximal effect
Method in brief: (§2)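 Following a 5-hour attachment period, cells at 500-1,000/well received compounds and were cultured for 48 hours. CellTiter-Glo was added and luminescence read to estimate viable, metabolically active cells.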

[8] = qHTS of pediatric cancer cell lines to identify multiple opportunities for drug repurposing: Primary screen for NB-EBc1 cells (AID 1347095); note: potency is the fitted concentration of half-maximal effect
Method in brief: as §2

[9] = NS1 protein of Zika virus - qHTS assay to identify small molecule inhibitors in human HEK 293 cells (AID 1347053); note: series mostly up to about 46 µM; nearly all actives have a fitted effect of over 55% in size
Method in brief: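 Compound-treated (1 h pre-infection) HEK 293 cells infected with ZIKV MR766, MOI = 0.5; after 24 h at 37 C, NS1 read by TR-FRET; data normalized to uninfected and infected controls.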

[10] = qHTS of pediatric cancer cell lines to identify multiple opportunities for drug repurposing: Primary screen for Saos-2 cells (AID 1347097); note: nearly all actives have a fitted effect of over 40% in size; note: potency is the fitted concentration of half-maximal effect
Method in brief: as §2

[11] = qHTS of pediatric cancer cell lines to identify multiple opportunities for drug repurposing: Primary screen for SK-N-SH cells (AID 1347098); note: nearly all actives have a fitted effect of over 65% in size; note: potency is the fitted concentration of half-maximal effect
Method in brief: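 Cells (500-1,000/well) rested 5 h, then received compounds for 48 h; metabolically active cells were measured by CellTiter-Glo luminescence. Final concentrations spanned up to 46 µM (MIPE, 11-point) or 0.59 nM-46 µM (NPC, 8-point) in primary screens, 11-point in follow-ups.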

Question: Which Potency [1] does the source give for CN1CCN(CCC(=O)N2c3ccccc3Sc3ccc(C(F)(F)F)cc32)CC1 here?
Answer: inactive

Question: What about the Potency [2] of the same molecule?
Answer: inactive

Question: What about the Potency [3] of the same molecule?
Answer: 29.9 µM (active)

Question: And the Potency [4]?
Answer: inactive

Question: Which results are given for CCN(CC)CCOC(=O)C(Cc1cccc2ccccc12)CC1CCCO1 (stereo unspecified)?
Answer: Potency [1]: inactive; Potency [2]: inactive; Potency [5]: inactive; Potency [6]: inactive; Potency [7]: inactive; Potency [8]: inactive; Potency [4]: inactive

Question: With CCCCCCCCCCCCCC(=O)OC(C)C as the molecule, how does the Potency [9] read?
Answer: inactive

Question: What about the Potency [1] of the same molecule?
Answer: inactive

Question: What about the Potency [2] of the same molecule?
Answer: inactive

Question: What about the Potency [5] of the same molecule?
Answer: inactive

Question: And the Potency [3]?
Answer: inactive

Question: What about the Potency [7] of the same molecule?
Answer: inactive

Question: And the Potency [8]?
Answer: inactive

Question: What about the Potency [4] of the same molecule?
Answer: inactive

Question: And the Potency [10]?
Answer: inactive

Question: And the Potency [11]?
Answer: inactive

Question: With C#C[C@]1(O)CC[C@H]2[C@@H]3CCc4cc(OC)ccc4[C@H]3CC[C@@]21C as the molecule, how does the Potency [9] read?
Answer: inactive

Question: What about the Potency [1] of the same molecule?
Answer: inactive

Question: What about the Potency [2] of the same molecule?
Answer: inactive

Question: What about the Potency [6] of the same molecule?
Answer: inactive

Question: What about the Potency [7] of the same molecule?
Answer: inactive

Question: What about the Potency [8] of the same molecule?
Answer: inactive

Question: What about the Potency [4] of the same molecule?
Answer: inactive

Question: What about the Potency [10] of the same molecule?
Answer: inactive

Question: Which results are given for CCCN(CCc1cccs1)[C@H]1CCc2c(O)cccc2C1?
Answer: Potency [9]: inactive; Potency [1]: inactive; Potency [2]: inactive; Potency [5]: inactive; Potency [3]: inactive; Potency [8]: inactive; Potency [4]: inactive; Potency [11]: inactive

Question: For O=C(N/N=C/c1ccc([N+](=O)[O-])o1)c1ccc(O)cc1, which Potency [9] is on record?
Answer: inactive

Question: What about the Potency [5] of the same molecule?
Answer: inactive

Question: What about the Potency [4] of the same molecule?
Answer: inactive

Question: And the Potency [10]?
Answer: inactive

Question: With O=[N+]([O-])c1ccc(/C=N\O)o1 as the molecule, how does the Potency [9] read?
Answer: inactive

Question: And the Potency [1]?
Answer: inactive

Question: And the Potency [2]?
Answer: inactive

Question: What about the Potency [5] of the same molecule?
Answer: inactive

Question: And the Potency [3]?
Answer: 4.22 µM (active)

Question: What about the Potency [7] of the same molecule?
Answer: inactive

Question: And the Potency [8]?
Answer: inactive

Question: And the Potency [4]?
Answer: inactive

Question: What about the Potency [10] of the same molecule?
Answer: inactive

Question: And the Potency [11]?
Answer: inactive

Question: For CN1CCN(c2cc3c(cc2F)c(=O)c(C(=O)O)cn3-c2ccc(F)cc2)CC1, which Potency [9] is on record?
Answer: inactive

Question: And the Potency [1]?
Answer: inactive

Question: What about the Potency [2] of the same molecule?
Answer: inactive

Question: And the Potency [5]?
Answer: inactive

Question: And the Potency [3]?
Answer: inactive

Question: What about the Potency [7] of the same molecule?
Answer: inactive

Question: And the Potency [8]?
Answer: inactive

Question: And the Potency [4]?
Answer: inactive

Question: What about the Potency [10] of the same molecule?
Answer: inactive

Question: What about the Potency [11] of the same molecule?
Answer: inactive

Question: With CN1CCc2cccc3c2[C@H]1Cc1ccc(O)c(O)c1-3 as the molecule, how does the Potency [4] read?
Answer: inactive

Question: What about the Potency [10] of the same molecule?
Answer: 21.1 µM (active)

Question: What does the source list for CC(=O)O[C@]1(C(C)=O)CC[C@H]2[C@@H]3C=C(Cl)C4=CC(=O)CC[C@]4(C)[C@H]3CC[C@@]21C?
Answer: Potency [9]: inactive; Potency [1]: inactive; Potency [2]: inactive; Potency [5]: inactive; Potency [6]: inactive; Potency [8]: inactive; Potency [4]: inactive

Question: For O=C1c2cccc3c2[C@H](CCC3)CN1[C@@H]1CN2CCC1CC2, which Potency [1] is on record?
Answer: inactive

Question: And the Potency [2]?
Answer: inactive

Question: And the Potency [8]?
Answer: inactive

Question: And the Potency [4]?
Answer: inactive

Question: And the Potency [10]?
Answer: inactive

Question: What about the Potency [11] of the same molecule?
Answer: inactive

Question: Which Potency [9] does the source give for Cc1ccc2c(Br)cc(Br)c(O)c2n1 here?
Answer: inactive

Question: What about the Potency [2] of the same molecule?
Answer: 8.41 µM (active)

Question: What about the Potency [5] of the same molecule?
Answer: 13.3 µM (active)

Question: What about the Potency [6] of the same molecule?
Answer: 2.66 µM (active)

Question: What about the Potency [3] of the same molecule?
Answer: 11.9 µM (active)

Question: And the Potency [7]?
Answer: 8.71 µM (active)

Question: What about the Potency [8] of the same molecule?
Answer: 2.99 µM (active)

Question: With CC(C)n1c(/C=C/[C@@H](O)C[C@@H](O)CC(=O)O)c(-c2ccc(F)cc2)c2ccccc21 as the molecule, how does the Potency [9] read?
Answer: inactive

Question: What about the Potency [1] of the same molecule?
Answer: 16.7 µM (active)

Question: What about the Potency [2] of the same molecule?
Answer: 1.33 µM (active)

Question: And the Potency [6]?
Answer: 5.31 µM (active)

Question: And the Potency [3]?
Answer: 15 µM (active)

Question: And the Potency [7]?
Answer: 15.5 µM (active)

Question: And the Potency [4]?
Answer: 6.68 µM (active)

Question: And the Potency [10]?
Answer: 1.5 µM (active)

Question: What about the Potency [11] of the same molecule?
Answer: 3.44 µM (active)

Question: With CC[C@H](c1ccc(O)cc1)[C@@H](CC)c1ccc(O)cc1 as the molecule, how does the Potency [9] read?
Answer: inactive

Question: What about the Potency [5] of the same molecule?
Answer: 3.35 µM (active)

Question: And the Potency [10]?
Answer: 23.7 µM (active)

Question: What about the Potency [11] of the same molecule?
Answer: 19.4 µM (active)
